This is part of a sample that, as a whole, favours compounds with a hit. Of some 83,000 tested, about 20% had one in any assay.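 Single-dose data. Exposure time 48 hours. Values below 10 considered active.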 A number with no mark means an inactive call. The source made the active and inactive calls.
Test system: OVCAR-3 ovarian
Assay: NCI-60 one-dose screen, 48 h (100 = growth as untreated, 0 = no growth, -100 = all killed)
Details: 10 µM

In order of rising growth:
1. O=C(/C=C/c1ccco1)c1nc2ccccc2n1Cc1ccc(Br)cc1  22%
2. CC12CCC3(CCC(=O)NCCCNc4ccnc5cc(Cl)ccc45)[C@@](C)(OO[C@]3(C)O1)O2  30.8%
3. O=C(/C=C/c1ccc(Cl)cc1Cl)c1nc2ccccc2n1Cc1ccc(F)cc1  31.7%
4. O=C(/C=C/c1ccc(Cl)cc1)c1nc2ccccc2n1Cc1ccc(Br)cc1  38.2%
5. C#CC[Se]C(=O)c1ccc2n[se]nc2c1  46.2%
6. O=C(/C=C/c1ccco1)c1nc2ccccc2n1Cc1ccc(F)cc1  46.3%
7. CC(C)N=C([Se])NC(=O)c1cccs1  66.3%
8. CCOC(=O)C1=C(Nc2ccccc2)C(=O)OC12C(=O)Nc1ccccc12 (centres undefined)  104%
9. Cc1ccc2[nH]c(=S)n(-c3ccc(F)cc3)c(=O)c2c1  114%
10. CCOP(=O)(OCC)C(NC(C)=O)C(=O)SCCN (centres undefined)  147%

In the case of `COc1cc2cc(C(=O)N3C[C@@H](CCl)c4c3cc(OC(=O)N3CCN(C)[C@@H]5CSSC[C@@H]53)c3ccccc43)[nH]c2c(OC)c1OC`, the growth is reported as -15.8% (active).
In the case of `COc1cc2cc(C(=O)N3C[C@@H](CCl)c4c3cc(OC(=O)N3CCN(C)[C@@H]5CSSC[C@H]53)c3ccccc43)[nH]c2c(OC)c1OC`, the growth is reported as -9.08% (active).
For `COc1ccc2cc([C@H](C)C(=O)[Se]CCC#N)ccc2c1`, the growth was -61% (active).
In the case of `CC12OOC(C)(OO1)C2CCC(=O)OCCNc1ccnc2cc(Cl)ccc12` (centres undefined), the growth is reported as -65.9% (active).
